The list is not random: actives were taken first. Their share in the collection is about 5.8%.
KB-V1 MDR tox: KB-V1 MDR subline cytotoxicity | KB-V1 MDR cells viability, CellTiter-Glo, 72 h | Potency, µM (doses to about 46.1 µM), most hits filed as cytotoxic | hit rate 3.4% among 400,000; further: on the % scale 0 is the no-effect control and ±100 the full control effect; nearly all actives have a fitted effect of over 60% in size
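Drug-selected KB-V1 cells, grown in DMEM lacking phenol red with 10% FBS, receive compound titrations; after three days at 37 degrees C, surviving cell ATP is quantified by CellTiter-Glo luminescence and responses normalized and curve-fitted.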
PINK1 expr mod: modulators of PINK1 expression; PINK1 immunofluorescence, high-content cytometry, 24 h; Potency, µM (series often up to 76.6 µM), for the others: at the highest dose activation (PINK1 increase), actives largely listed as activators; hit rate 0.2% among 410,000; active means well fitted activation curve with a large enough effect; inconclusive means small, poorly fitted or top-dose-only effect; cell line not stated here; further: % of control where 0% means no effect; nearly all actives have a fitted effect of over 65% in size
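Cells are seeded, rested 12 hours, then given compound at five concentrations or DMSO for 24 hours. After fixation, blocking and antibody staining, PINK1 amount and mitochondrial localization are scored; CCCP serves as control.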
KB-3-1 cytotox: KB-3-1 parental cell cytotoxicity | KB-3-1 viability, CellTiter-Glo ATP luminescence, 72 h | Potency, µM (series often up to 46.1 µM), hits mostly cytotoxic | hit rate 1.4% among 400,000 | AID 1347075; further: on the % scale 0 is the no-effect control and ±100 the full control effect; nearly all actives have a fitted effect of over 60% in size
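Here the drug-naive KB-3-1 line serves as comparator for MDR sub-line selectivity; cells received compound titrations, 72 h at 37 °C, then CellTiter-Glo readout.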
12-LOX inh: inhibitors of human 12S-lipoxygenase ALOX12; purified 12hLO, xylenol orange hydroperoxide absorbance; Potency, µM (doses to about 108 µM), inactives show at the top dose activity change, negative = inhibition, hits mostly inhibitors; hit rate 1.1% among 580,000; further: on the % scale 0 is the no-effect control and ±100 the full control effect
Target sequence (P18054 whole entry, looked up): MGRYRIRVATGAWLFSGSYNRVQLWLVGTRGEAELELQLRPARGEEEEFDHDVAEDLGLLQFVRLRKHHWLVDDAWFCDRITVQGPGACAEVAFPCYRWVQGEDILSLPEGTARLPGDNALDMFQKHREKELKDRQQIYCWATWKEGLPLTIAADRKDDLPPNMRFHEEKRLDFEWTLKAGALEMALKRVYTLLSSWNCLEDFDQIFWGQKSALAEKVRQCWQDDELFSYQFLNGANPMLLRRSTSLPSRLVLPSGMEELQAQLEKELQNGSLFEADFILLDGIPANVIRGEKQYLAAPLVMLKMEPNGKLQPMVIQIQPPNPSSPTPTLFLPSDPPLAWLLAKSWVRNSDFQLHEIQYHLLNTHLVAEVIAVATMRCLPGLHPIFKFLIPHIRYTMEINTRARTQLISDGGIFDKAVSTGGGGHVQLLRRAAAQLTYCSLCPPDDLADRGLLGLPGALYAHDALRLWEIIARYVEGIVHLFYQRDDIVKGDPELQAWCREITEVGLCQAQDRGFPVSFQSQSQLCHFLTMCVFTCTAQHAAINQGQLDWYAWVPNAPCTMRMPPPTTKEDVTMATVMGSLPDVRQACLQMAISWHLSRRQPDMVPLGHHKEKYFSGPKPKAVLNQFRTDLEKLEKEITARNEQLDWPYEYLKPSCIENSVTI
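Purified human 12hLO at 150 nM in 25 mM Hepes, 0.01% Triton X-100, pH 7.0, preincubated 15 min at room temperature with compound. Reaction started with 40 uM arachidonic acid, 30 min at room temperature. Hydroperoxide measured by Fe-xylenol orange, 573/405 nm absorbance ratio.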
SW480 rereplic: induces DNA re-replication in SW480 colon adenocarcinoma cells; AID 624297; hit rate 1.8% among 340,000; Potency, µM (titrated, usually from 46.1 µM), inactives show top-dose re-replication activation, actives largely listed as activators; SW480 DNA re-replication, Hoechst DNA content imaging, 48 h; further: % of control where 0% means no effect; nearly all actives have a fitted effect of over 55% in size
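Treated cells incubate 48 hr (37 C, 5% CO2), are stained 40 min with Hoechst, and nuclear fluorescence is enumerated; a rise in nuclei with high DNA signal marks re-replication.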
MCF10A rerep: inducers of DNA re-replication in MCF 10A breast cells | AID 624296 | hit rate 2.9% among 350,000 | Potency, µM (highest dose often 46.1 µM), without a hit: top-dose activity, positive = re-replication, most hits filed as activators | MCF 10A DNA re-replication, Hoechst nuclear intensity, 48 h; further: % of control where 0% means no effect; nearly all actives have a fitted effect of over 50% in size
* hit, by the source's call; i = inactive; ? = inconclusive; nt = no result shown; [ ] = remark or other dose. Unless noted, the call rests on the fitted dose curve; in most records, active means well fitted curve in the direction sought with a large enough effect; inconclusive means small, poorly fitted or top-dose-only effect, or another doubt; inactive means no such curve, though single readings can be large; an effect the other way counts as inactive or inconclusive. Potency means the concentration at half of the fitted maximal effect.

SMILES | KB-V1 MDR tox | PINK1 expr mod | KB-3-1 cytotox | 12-LOX inh | SW480 rereplic | MCF10A rerep
N#Cc1ccc(/C=C/C(=O)c2cccnc2)cc1 | ? | -3% | i | -16% | -28% | 7.3µM*
O=C(Cn1ncc2c3ccccc3n(Cc3ccccc3)c2c1=O)N1CCN(c2ncccn2)CC1 | 5.2µM* | -4% | ? | nt | 4% | 16%
CC(=O)c1cccc(NC(=O)Cn2cnnc2C#N)c1 | nt | nt | nt | -8% | nt | nt
Cc1ccc(OCC(=O)Nc2c(NC3CCCC3)c3ccccc3oc2=O)cc1 | nt | nt | nt | 51% | nt | nt
N#C/C(=C\c1cn(Cc2ccc(F)cc2)c2ccccc12)C(=O)NCc1ccco1 | i | ? | i | ? | ? | -1%
O=C1c2ccccc2C2(c3ccccc3)N1CCN2C(=O)C(Cl)(Cl)Cl (stereo unspecified) | 16µM* | 8% | ? | 0% | ? | ?
CCn1c(SCC(=O)N2CCCCC2)nc2c1c(=O)n(C)c(=O)n2C | i | 0% | i | -3% | -26% | -5%
COc1ccc(C2(C(=O)N(C)Cc3cccc(OC(F)(F)F)c3)CCOCC2)cc1 | nt | nt | nt | -7%[6.33 µM] | nt | nt
CC(C)CNC(=S)Nc1ccc(Oc2ccccc2)cc1 | 16µM* | ? | 21µM* | ? | -7% | 8.2µM*
O=C(O)c1ccc(/C=N/NC(=O)c2cc3c(ccc4ccccc43)o2)cc1 | i | 1% | i | 1% | 2% | 2%
NS(=O)(=O)c1ccc(Sc2nc3ccccc3s2)c([N+](=O)[O-])c1 | ? | 21% | i | 141% | -22% | 5.8µM*
COc1ccc(C(=O)N2CCC(C(NC(=O)c3ccccc3Cl)C(=O)N3CCCCC3)CC2)cc1 (stereo unspecified) | nt | nt | nt | 28% | nt | nt
CC(=O)NNC(=O)c1[nH]c2ccc(Cl)cc2c1-c1ccccc1 | ? | 3% | i | 133% | 9% | 8%
CCC(C)(c1nnnn1-c1c(C)cccc1C)N(N=O)c1cccc(C(F)(F)F)c1 (stereo unspecified) | 16µM* | -2% | ? | -13% | ? | 22%
COc1ccc(CN2CCNC(=O)C2CC(=O)NCCC2=CCCCC2)c(F)c1 (stereo unspecified) | i | 0% | i | 11µM* | -6% | 2%
CCc1c(C)nc(SCc2nc(-c3ccc(OC)cc3OC)oc2C)[nH]c1=O | nt | nt | nt | 1% | nt | nt
Cc1ccc2c(c1)-c1c(ssc1=S)C(C)(C)N2C(=O)CSc1nncn1C | ? | -4% | ? | ? | -4% | -3%
COc1cc2c(cc1OC)C(C)N(C(=O)c1c(C)noc1C)CC2 (stereo unspecified) | ? | 8% | ? | 79% | ? | 9.2µM*
O=C(Nc1nc(-c2ccccc2)cs1)C1CCCN(S(=O)(=O)c2cccc([N+](=O)[O-])c2)C1 (stereo unspecified) | i | 2% | i | 0% | -1% | 8%
O=C(Nc1ccncc1)C1c2ccccc2Oc2ccccc21 | 15µM* | -4% | i | -14% | -3% | -1%
O=c1ccsn1Cc1ccccc1 | i | 0% | i | ? | 18µM* | ?
Cc1[nH]n(-c2ccccc2)c(=O)c1/C=N/NC(=O)c1cccc([N+](=O)[O-])c1 | ? | 0% | ? | 375% | 3.7µM* | ?
O=C(c1cc2ccccc2oc1=O)N1CCN(c2cccc(C(F)(F)F)c2)CC1 | nt | nt | nt | 180% | nt | nt
FC(F)(F)c1cccc(N2CCN(c3nnnn3-c3ccccc3)CC2)c1 | ? | 0% | i | ? | 11% | 13%
CCOC(=O)CN1C(c2ccc(O)cc2)Nc2ccc(Br)cc2C1c1ccccc1 (stereo unspecified) | ? | -2% | ? | -13% | ? | 18µM*
CCOc1cc(C2C(C(=O)c3ccco3)=C(O)C(=O)N2c2cc(C)on2)ccc1O (stereo unspecified) | nt | nt | nt | -18% | nt | nt
Cc1cccc(-c2ccc(CN)cc2)c1 | nt | nt | nt | 81%[176 µM] | nt | nt
O=[N+]([O-])c1ccc(CP(=O)(c2ccccc2)c2ccccc2)cc1 | ? | -1% | i | -18% | 0% | 0%
COc1cc(/C=C/C(=O)c2ccc3c(c2)OCCO3)cc(OC)c1OC | i | 2% | ? | 1% | ? | ?
